Data taken from PubChem BioAssay (NCATS).
Results filed as inconclusive are left out. Unmarked numbers belong to inactive results. The source made the active and inactive calls. The call rests on the fitted dose curve; in most records, active means well fitted cell-killing curve with a large enough effect; inconclusive means small, poorly fitted or top-dose-only effect, or effect the other way; inactive means no such curve, though single readings can be large or run the other way.

assay: Quantitative High-Throughput drug screen in 47 multiple myeloma cell lines against the NCATS MIPE library collection: KMS11_JCRBsus cell viability assay (AID 1919873); conditions: KMS11 myeloma viability, CellTiter-Glo ATP luminescence, 48 h; series mostly up to 45.8 µM; viability (% of control): at the top concentration; further: nearly all actives have a fitted effect of over 50% in size;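 on viability (% of control): 100% = DMSO-only wells and 0% = media-only wells without cells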
How it was run: (§1)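 qHTS format: cells plated (500/well), pin-dosed with MIPE 4.0 compounds, kept 48 h at 37 °C. Readout was CellTiter-Glo luminescence, median RLU.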
Potency means the concentration at half of the fitted maximal effect.

Row | Compound | viability (% of control) [%] | Potency
1 | Nc1nc2ccc(OC(F)(F)F)cc2s1 | 111 | –
2 | CC(c1cc2ccccc2s1)N(O)C(N)=O (configuration not stated) | 106 | –
3 | c1ccc([C@H]2CN3CCSC3=N2)cc1 | 93.9 | –
4 | Nc1nc2[nH]cc(CCc3ccc(C(=O)N[C@@H](CCC(=O)O)C(=O)O)cc3)c2c(=O)[nH]1 | – | 0.59 µM (active)
5 | CS(=O)(=O)c1ccc(C(=O)Nc2ccc(Cl)c(-c3ccccn3)c2)c(Cl)c1 | 92.5 | –
6 | N[C@@H]1CONC1=O | 105 | –
7 | Cc1ccc(NC(=O)c2cccc(C(C)(C)C#N)c2)cc1Nc1ccc2ncn(C)c(=O)c2c1 | – | 11.8 µM (active)
8 | NC(=O)c1ccc(-c2nc(-c3ccc4c(c3)OCO4)c(-c3ccccn3)[nH]2)cc1 | 91.7 | –
9 | COc1c(Cl)cc2c([nH]c3cnccc32)c1NC(=O)c1cccnc1C | – | 23.5 µM (active)
10 | Cn1cc(-c2ccc3nnc(C(F)(F)c4ccc5ncccc5c4)n3n2)cn1 | 99.3 | –
11 | CCn1c(-c2nonc2N)nc2cnc(Oc3cccc(NC(=O)c4ccc(OCCN5CCOCC5)cc4)c3)cc21 | – | 11.8 µM (active)
12 | Cc1cc(C=c2sc3nc4ccccc4n3c2=O)c(C)n1-c1ccccc1 | 112 | –
13 | O=C1[C@H](Cc2ccc(O)cc2)N2C(=O)CCN(C(=O)NCc3ccccc3)[C@H]2CN1Cc1cccc2ccccc12 | – | 1.66 µM (active)
14 | CCCS(=O)(=O)Nc1ccc(F)c(C(=O)c2c[nH]c3ncc(Cl)cc23)c1F | – | 26.4 µM (active)
15 | CCOC(=O)N1CCC(=C2c3ccc(Cl)cc3CCc3cccnc32)CC1 | – | 20.9 µM (active)
16 | CC(C)C[C@H](NC(=O)[C@@H](O)[C@H](N)Cc1ccccc1)C(=O)O | – | 9.35 µM (active)
17 | Cc1cn[nH]c1 | – | 0.166 µM (active)
18 | CCn1c(-c2nonc2N)nc2c(C#CC(C)(C)O)ncc(OC[C@H]3CCCNC3)c21 | – | 2.96 µM (active)
19 | C[C@H](NC(=O)Cc1cc(F)cc(F)c1)C(=O)N[C@@H]1C(=O)N(C)c2ccccc2-c2ccccc21 | 63.3 | –
20 | COc1ccc(-c2c(-c3ccc(O)cc3O)n[nH]c2C)cc1 | – | 48.1 µM (active)
21 | CC[C@H](Nc1ncnc2nc[nH]c12)c1nc2cccc(F)c2c(=O)n1-c1ccccc1 | – | 18.7 µM (active)
22 | COc1nc(-c2ccc3c(c2)OCO3)n(-c2ccc(NC(=O)CSc3ccccc3)cc2)n1 | 99 | –
23 | CCCCCCCc1ccc(CCc2cccc(O)c2C(=O)O)cc1 | 85.7 | –
24 | CCOc1cc(N2CCC(O)CC2)ccc1Nc1ncc2c(n1)N(C)c1ccccc1C(=O)N2C | – | 3.32 µM (active)
25 | O=C1CCc2cc(OCCCCc3nnnn3C3CCCCC3)ccc2N1 | 122 | –

assay: Quantitative High-Throughput drug screen in 47 multiple myeloma cell lines against the NCATS MIPE library collection: KMS28BM_JCRB cell viability assay (AID 1919874); conditions: CellTiter-Glo ATP, 48 h; series mostly up to 45.8 µM; viability, % of control: at the top concentration; further: nearly all actives have a fitted effect of over 35% in size
How it was run: as §1

Row | Compound | viability, % of control [%] | Potency
26 | OCCn1cc(-c2cnc3nnn(Cc4ccc5ncccc5c4)c3n2)cn1 | 101 | –
27 | N=c1nc(N2CCCCC2)cc(N)n1O | 98.3 | –
28 | O=C(Nc1nc2ccccc2n1CCN1CCOCC1)c1cccc([N+](=O)[O-])c1 | 107 | –
29 | Cc1n[nH]c(C)c1Cc1sc2c(c1C(=O)N1C[C@H](O)CO1)c(=O)n(C)c(=O)n2CC(C)C | 106 | –
30 | CS(=O)(=O)c1cccc(CNc2nc(Nc3ccc4c(c3)CCC(=O)N4)ncc2C(F)(F)F)c1 | – | 16.6 µM (active)
31 | COc1cccc2cc(-c3nc(C4CCC(C(=O)O)CC4)n4ncnc(N)c34)[nH]c12 (configuration not stated) | – | 1.48 µM (active)
32 | Nc1nccc(-c2ccc3noc(-c4ccc(Cl)cc4)c3c2)n1 | 140 | –
33 | CO[C@@H]1[C@H](N(C)C(=O)c2ccccc2)C[C@H]2O[C@]1(C)n1c3ccccc3c3c4c(c5c6ccccc6n2c5c31)C(=O)NC4 | – | 2.96 µM (active)
34 | COc1cc(F)c(F)c(Nc2ccc(I)cc2F)c1NS(=O)(=O)C1(C[C@H](O)CO)CC1 | – | 20.9 µM (active)
35 | Nc1nc2ccc(OC(F)(F)F)cc2s1 | 110 | –
36 | CC(c1cc2ccccc2s1)N(O)C(N)=O (configuration not stated) | 115 | –
37 | c1ccc([C@H]2CN3CCSC3=N2)cc1 | 94.1 | –
38 | Nc1nc2[nH]cc(CCc3ccc(C(=O)N[C@@H](CCC(=O)O)C(=O)O)cc3)c2c(=O)[nH]1 | 107 | –
39 | CS(=O)(=O)c1ccc(C(=O)Nc2ccc(Cl)c(-c3ccccn3)c2)c(Cl)c1 | 119 | –
40 | N[C@@H]1CONC1=O | 93.2 | –
41 | NC(=O)c1ccc(-c2nc(-c3ccc4c(c3)OCO4)c(-c3ccccn3)[nH]2)cc1 | 111 | –
42 | COc1c(Cl)cc2c([nH]c3cnccc32)c1NC(=O)c1cccnc1C | – | 26.4 µM (active)
43 | Cn1cc(-c2ccc3nnc(C(F)(F)c4ccc5ncccc5c4)n3n2)cn1 | 112 | –
44 | CCn1c(-c2nonc2N)nc2cnc(Oc3cccc(NC(=O)c4ccc(OCCN5CCOCC5)cc4)c3)cc21 | – | 5.26 µM (active)
45 | Cc1cc(C=c2sc3nc4ccccc4n3c2=O)c(C)n1-c1ccccc1 | 122 | –
46 | CCOC(=O)N1CCC(=C2c3ccc(Cl)cc3CCc3cccnc32)CC1 | – | 23.5 µM (active)
47 | CC(C)C[C@H](NC(=O)[C@@H](O)[C@H](N)Cc1ccccc1)C(=O)O | – | 16.6 µM (active)
48 | Cc1cn[nH]c1 | – | 0.0469 µM (active)
49 | CCn1c(-c2nonc2N)nc2c(C#CC(C)(C)O)ncc(OC[C@H]3CCCNC3)c21 | – | 0.372 µM (active)
50 | CCCCCCCc1ccc(CCc2cccc(O)c2C(=O)O)cc1 | 100 | –
51 | CCOc1cc(N2CCC(O)CC2)ccc1Nc1ncc2c(n1)N(C)c1ccccc1C(=O)N2C | – | 4.69 µM (active)
52 | O=C1CCc2cc(OCCCCc3nnnn3C3CCCCC3)ccc2N1 | 98.1 | –
